Reference: PubChem BioAssay
The source made the active and inactive calls.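 The calls were made as follows, unless noted: active = mean z-score across replicates of 1.96 or higher in either the MELAS or the Rieske mutant cell line; inactive = the rest.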

Columns and labels:
[1] = sensitizers of A549 cells to miR-34 induction, primary screen, imaging, A549 dox-inducible miR-34, nuclei and caspase counts (AID 1347080;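 active = compounds whose cell count with miR-34 switched on is under 0.7 times the count with it off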); settings: A549 miR-34 inducible, Hoechst nuclei count, 48 h
[2] = survival rescue of mitochondrial mutant cells in low glucose, primary screen, MELAS cybrids, Rieske KO mouse fibroblasts, CellTiter-Glo (AID 1508586);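 also: z relative to plate mean and SD of compound and empty wells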
[3] = stronger effect = lower value, cell number ratio, induced over uninduced
[4] = measured here: relative caspase fold change +Dox/-Dox
[5] = measured here: total cells with miR-34 induction, stronger effect = lower value
[6] = measured here: total cells without miR-34 induction
[7] = MELAS cybrid survival, CellTiter-Glo 48 h, stronger effect = higher value
[8] = Rieske KO mouse fibroblast survival, CellTiter-Glo 72 h
Also: test concentration not given here.

SMILES | fold change [1, 3] | fold change [1, 4] | cell count [1, 5] | cell count [1, 6] | z-score [2, 7] | z-score [2, 8]
O=C(C=Cc1ccc(CN(CCO)CCc2c[nH]c3ccccc23)cc1)NO | 0.866 (inactive) | 0.616 | 944 | 1090 | -0.188 (inactive) | -2.63
CCOC(=O)C(CCc1ccccc1)NC(C)C(=O)N1CCCC1C(=O)O (centres undefined) | 0.954 (inactive) | 0.968 | 7520 | 7880 | -0.0746 (inactive) | -0.409
CCOc1ccc(Cc2cc(C3OC(CO)C(O)C(O)C3O)ccc2Cl)cc1 (centres undefined) | 0.916 (inactive) | 0.801 | 7650 | 8340 | 0.52 (inactive) | -0.097
CC(C)=CCC[C@](C)(OC1OC(COC2OCC(O)C(O)C2O)C(O)C(O)C1O)C1CC[C@]2(C)[C@@H]1C(O)C[C@H]1[C@@]3(C)CCC(OC4OC(CO)C(O)C(O)C4O)C(C)(C)[C@@H]3CC[C@]12C (some centres undefined) | 0.96 (inactive) | 0.422 | 7600 | 7910 | -0.238 (inactive) | 0.0165
C=C1c2cccc(O)c2C(O)=C2C(=O)[C@]3(O)C(O)=C(C(N)=O)C(=O)C(N(C)C)[C@@H]3C(O)[C@H]12 (some centres undefined) | 0.858 (inactive) | 1.09 | 7630 | 8890 | 5.63 (active) | 0.965
CCOC1OC(=O)CC1NC(=O)C1CCCN1C(=O)C(NC(=O)c1ccc(N)c(Cl)c1)C(C)(C)C (centres undefined) | 0.983 (inactive) | 0.559 | 8140 | 8280 | -0.153 (inactive) | 0.0351
CCOC(=O)c1ccc(NC2CCCCC2)c(N)c1 | 0.937 (inactive) | 0.358 | 7670 | 8180 | -0.371 (inactive) | 0.61
CCCC(C)NC(=O)c1ccc(Cl)c(Cl)c1 (centres undefined) | 0.868 (inactive) | 0.485 | 8950 | 10300 | -0.371 (inactive) | 0.701
CN(CC1COCCO1)S(=O)(=O)Nc1ccc2ccc3ncc(-c4cnn(C)c4)cc3c(=O)c2c1 (centres undefined) | 0.745 (inactive) | 1.24 | 3290 | 4410 | 4.55 (active) | 2.15
CCCC1CC(C(=O)NC(C(C)O)[C@@H]2OC(SC)C(O)C(O)C2O)N(C)C1 (some centres undefined) | 0.883 (inactive) | 0.66 | 9270 | 10500 | -0.388 (inactive) | -0.162
COC(=O)CCSCc1ccc(-c2onc(C)c2NC(=O)OC(C)c2ccccc2Cl)cc1 (centres undefined) | 0.847 (inactive) | 0.706 | 6550 | 7730 | -0.226 (inactive) | -0.128
CCC1C(=O)N(C)c2cnc(Nc3ccc(C(=O)NC4CCC(N5CCN(CC6CC6)CC5)CC4)cc3OC)nc2N1C(C)C (centres undefined) | 1.2 (inactive) | 0.875 | 1460 | 1210 | 6.19 (active) | -4.08
CC(=O)O[C@]1(C(C)=O)CC[C@H]2[C@@H]3C[C@H](C)C4=CC(=O)C=C[C@]4(C)[C@@]3(F)[C@H](O)C[C@@]21C | 0.862 (inactive) | 1.9 | 5370 | 6240 | -0.0969 (inactive) | -0.184
O=C(Oc1cc(S(=O)(=O)c2ccccc2)ccc1[N+](=O)[O-])c1ccc(Cl)cc1 | 0.897 (inactive) | 0.914 | 8540 | 9520 | -0.507 (inactive) | -2.16
CN(C)C(=O)C(O)C(Cc1ccccc1)NC(=O)c1cc2cc(Cl)ccc2[nH]1 (centres undefined) | 0.959 (inactive) | 0.88 | 8860 | 9230 | -0.337 (inactive) | 0.715
O=C1NC(=O)C(=Cc2ccc(-c3ccc(F)cc3)o2)S1 | 0.882 (inactive) | 0.688 | 8240 | 9340 | -0.386 (inactive) | 0.141
CC(CS)C(=O)N1CCCC1C(=O)O (centres undefined) | 1.01 (inactive) | 0.525 | 8320 | 8250 | -0.2 (inactive) | -0.263
NC(Cc1cc(I)c(Oc2cc(I)c(O)c(I)c2)c(I)c1)C(=O)O (centres undefined) | 0.891 (inactive) | 1.04 | 8130 | 9130 | -0.238 (inactive) | -1.06
CC(C)(C)OC(=O)NC1CCCCCC=CC2C[C@@]2(C(=O)NS(=O)(=O)C2CC2)NC(=O)C2CC(OC(=O)N3Cc4cccc(F)c4C3)CN2C1=O (some centres undefined) | 0.897 (inactive) | 1.55 | 6840 | 7630 | -0.451 (inactive) | 0.469
N#Cc1cc(CN2CCC(Nc3ncnc4sc(Cl)cc34)CC2)ccc1F | 0.932 (inactive) | 0.447 | 6280 | 6740 | -0.501 (inactive) | -0.555
C[C@]12CC[C@H]3c4ccc(O)cc4CC[C@H]3[C@@H]1CCC2OC(=O)CCC1CCCC1 (some centres undefined) | 0.984 (inactive) | 0.876 | 8050 | 8180 | -0.17 (inactive) | -0.155
Cc1ccc(C(=O)N(CCCN)C(c2nc3cc(Cl)ccc3c(=O)n2Cc2ccccc2)C(C)C)cc1 (centres undefined) | 0.993 (inactive) | 0.877 | 1340 | 1350 | 0.859 (inactive) | -0.608

SMILES | fold change [1, 3] | fold change [1, 4] | cell count [1, 5] | cell count [1, 6] | z-score [2, 7] | z-score [2, 8]
O=C(OC1C[N+]2(CCCOc3ccccc3)CCC1CC2)C(O)(c1cccs1)c1cccs1 (centres undefined) | 0.946 (inactive) | 1.31 | 8940 | 9450 | -0.202 (inactive) | -0.179
CNc1nc(Nc2cn(C(C)(C)C#N)nc2C)ncc1C(F)(F)F | 0.858 (inactive) | 0.457 | 7920 | 9230 | -0.302 (inactive) | 0.79
CNC1C(O)C(NC)[C@H]2O[C@@]3(O)C(=O)CC(C)O[C@H]3O[C@@H]2C1O (some centres undefined) | 1.01 (inactive) | 0.997 | 9590 | 9460 | -0.277 (inactive) | 0.762
CCOC(=O)C1=C(N)Oc2ccc(Br)cc2[C@H]1C(C#N)C(=O)OCC (some centres undefined) | 0.989 (inactive) | 0.887 | 5900 | 5960 | -0.334 (inactive) | 0.811
COCC(=O)NCC=Cc1ccc2ncnc(Nc3ccc(Oc4ccc(C)nc4)c(C)c3)c2c1 | 0.862 (inactive) | 1.21 | 5970 | 6930 | -0.531 (inactive) | 1.09
CC1C[C@H]2[C@@H]3CCC4=CC(=O)C=C[C@]4(C)[C@@H]3C(=O)C[C@]2(C)[C@]1(O)C(=O)CO (some centres undefined) | 1.57 (inactive) | 0.521 | 7500 | 4760 | -0.4 (inactive) | 0.152
O=C(O)CC1CC(c2ccccc2)=NO1 (centres undefined) | 0.969 (inactive) | 0.43 | 8760 | 9040 | -0.328 (inactive) | 0.698
C[C@@]12C(=O)N(c3ccc(C(=O)Nc4cccc5cccnc45)cc3)C(=O)[C@@H]1C1C=CC2C1 (some centres undefined) | 1.75 (inactive) | 0.793 | 7280 | 4160 | 0.0501 (inactive) | -0.119
CCOC(=O)C(CCc1ccccc1)NC(C)C(=O)N1Cc2cc(OC)c(OC)cc2CC1C(=O)O (centres undefined) | 0.97 (inactive) | 0.414 | 7830 | 8070 | -0.293 (inactive) | -0.111
CCOC(=O)Nc1cc(-c2ccc(C)c(NS(C)(=O)=O)c2)nn2c(C)nnc12 | 1.01 (inactive) | 0.716 | 4010 | 3970 | -0.585 (inactive) | -4.44
NC(=O)N1CCC(CC(=O)N2CCC(C3c4ncc(Br)cc4CCc4cc(Cl)cc(Br)c43)CC2)CC1 (centres undefined) | 1.04 (inactive) | 0.678 | 5310 | 5110 | -0.458 (inactive) | 0.637
COC1C(=O)[C@]2(C)C(OC)C[C@H]3OC[C@@]3(OC(C)=O)[C@H]2C(OC(=O)c2ccccc2)[C@@]2(O)CC(OC(=O)C(O)C(NC(=O)OC(C)(C)C)c3ccccc3)C(C)=C1C2(C)C (some centres undefined) | 1.03 (inactive) | 0.843 | 2690 | 2620 | 1.6 (inactive) | -0.148
CNc1nc(Nc2cnn(C3CCN(C4COC4)CC3F)c2Cl)ncc1C(F)(F)F (centres undefined) | 0.967 (inactive) | 0.45 | 8480 | 8760 | -0.354 (inactive) | 0.843
CCC1OC(=O)CC(O)C(C)C(OC2OC(C)C(O)C(N(C)C)C2O)C(CCN2CC(C)CC(C)C2)CC(C)C(=O)C=CC(C)=CC1COC1OC(C)C(O)C(OC)C1OC (centres undefined) | 0.924 (inactive) | 0.808 | 8240 | 8920 | -0.194 (inactive) | -0.165
N#CC1CCCN1C(=O)CNC12CC3CC(CC(O)(C3)C1)C2 (centres undefined) | 0.959 (inactive) | 0.68 | 8400 | 8750 | -0.00674 (inactive) | 0.11
CC(=O)O[C@]12COC1CC(O)[C@]1(C)C(=O)C(O)C3=C(C)C(OC(=O)C(O)C(NC(=O)OC(C)(C)C)c4ccccc4)C[C@](O)(C(OC(=O)c4ccccc4)C21)C3(C)C (some centres undefined) | 1.04 (inactive) | 0.7 | 2320 | 2220 | 6.54 (active) | -0.0789
CN(C)C(=O)Nc1cccc(-c2ccc(N(C)C)cc2)c1 | 0.935 (inactive) | 0.582 | 7650 | 8180 | -0.267 (inactive) | -1.04
Cc1cn(C2CC(O)C(CO)O2)c(=O)[nH]c1=O (centres undefined) | 0.853 (inactive) | 1.28 | 7950 | 9310 | -0.34 (inactive) | 0.719
Oc1ccc(OC2CCCCO2)cc1 (centres undefined) | 0.945 (inactive) | 0.827 | 7580 | 8020 | -0.229 (inactive) | -0.263
O=C(Nc1cc(C(F)(F)F)ccc1N1CCCCC1)c1ccncc1 | 0.916 (inactive) | 0.317 | 7440 | 8120 | -0.391 (inactive) | 1.41
CNC(=O)C(Cc1c[nH]c2ccccc12)NC(=O)C(CC(=O)NO)CC(C)C (centres undefined) | 0.883 (inactive) | 0.261 | 7640 | 8650 | 0.112 (inactive) | 0.643
CC(=O)ON=C1C(=O)N(Cc2cc(Cl)ccc2Cl)c2ccc(Cl)cc21 | 0.848 (inactive) | 0.441 | 7100 | 8370 | -0.0209 (inactive) | 1.12
